Common to all, as to experiment: HT-SELEX; 20 mM HEPES pH 7, 140 mM KCl, 5 mM NaCl, 1 mM K2HPO4, 2 mM MgSO4, 100 uM EGTA, ZnSO4, 0.1% Tween20; room temperature, 1 h; high values mean tight binding
Conditions in all cases: protein: ivt; tags: eGFP (N-terminal); dsDNA, one strand shown

Test [1] concerns the target ZNF721 full-length (Homo sapiens, UniProt Q8TF20-2 1-923). The gist of the method:
(§1)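 The binding signal is a relative k-mer count in selected reads, and higher values mean tighter binding. To obtain these reads, bead-bound tagged transcription factor (full-length or DNA-binding-domain fragment, produced in HEK293 lysate or cell-free extract) was mixed with a randomized 40-base DNA library for 1 h at room temperature in low-stringency HEPES/KCl buffer with Tween20. Bound DNA was recovered by washing and heat elution, PCR-amplified through successive cycles and sequenced on Illumina (~3 million 60 bp reads per sample).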

For test [2], the target named is ZNF721 DBD1 (Homo sapiens, UniProt Q8TF20-2 29-461). The procedure, abridged:
as §1

The target in test [3] is ZNF721 DBD2 (Homo sapiens, UniProt Q8TF20-2 395-923). The gist of the method: as §1
Sequence of ZNF721 DBD2 (Q8TF20 383-911): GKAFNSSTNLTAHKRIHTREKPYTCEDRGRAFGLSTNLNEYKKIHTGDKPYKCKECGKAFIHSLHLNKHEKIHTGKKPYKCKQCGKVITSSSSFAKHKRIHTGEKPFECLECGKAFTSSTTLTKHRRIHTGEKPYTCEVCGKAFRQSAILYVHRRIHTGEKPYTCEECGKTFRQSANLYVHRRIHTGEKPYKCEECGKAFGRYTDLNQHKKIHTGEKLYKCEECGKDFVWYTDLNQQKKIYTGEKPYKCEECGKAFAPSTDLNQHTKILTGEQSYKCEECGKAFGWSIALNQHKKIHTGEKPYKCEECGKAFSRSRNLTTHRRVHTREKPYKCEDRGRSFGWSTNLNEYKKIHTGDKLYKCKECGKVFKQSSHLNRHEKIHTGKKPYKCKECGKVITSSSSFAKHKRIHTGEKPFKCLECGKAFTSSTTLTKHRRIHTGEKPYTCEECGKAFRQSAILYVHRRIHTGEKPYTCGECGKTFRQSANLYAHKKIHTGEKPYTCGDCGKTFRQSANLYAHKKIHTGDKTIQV

Sequence of ZNF721 DBD1 (Q8TF20 17-449): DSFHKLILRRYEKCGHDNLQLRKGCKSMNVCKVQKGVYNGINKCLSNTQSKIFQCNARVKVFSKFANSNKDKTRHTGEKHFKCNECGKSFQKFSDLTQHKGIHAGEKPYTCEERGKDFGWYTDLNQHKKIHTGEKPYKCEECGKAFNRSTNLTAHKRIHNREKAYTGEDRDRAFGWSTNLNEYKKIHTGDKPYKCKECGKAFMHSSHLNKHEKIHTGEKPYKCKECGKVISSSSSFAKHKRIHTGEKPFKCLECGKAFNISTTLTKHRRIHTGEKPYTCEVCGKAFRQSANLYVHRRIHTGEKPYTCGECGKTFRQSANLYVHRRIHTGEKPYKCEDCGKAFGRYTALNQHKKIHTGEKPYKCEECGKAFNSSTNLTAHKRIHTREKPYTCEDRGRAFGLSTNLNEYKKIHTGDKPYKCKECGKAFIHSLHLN
Sequence of ZNF721 full-length (Q8TF20 other isoform, or with tags, fused parts or gaps): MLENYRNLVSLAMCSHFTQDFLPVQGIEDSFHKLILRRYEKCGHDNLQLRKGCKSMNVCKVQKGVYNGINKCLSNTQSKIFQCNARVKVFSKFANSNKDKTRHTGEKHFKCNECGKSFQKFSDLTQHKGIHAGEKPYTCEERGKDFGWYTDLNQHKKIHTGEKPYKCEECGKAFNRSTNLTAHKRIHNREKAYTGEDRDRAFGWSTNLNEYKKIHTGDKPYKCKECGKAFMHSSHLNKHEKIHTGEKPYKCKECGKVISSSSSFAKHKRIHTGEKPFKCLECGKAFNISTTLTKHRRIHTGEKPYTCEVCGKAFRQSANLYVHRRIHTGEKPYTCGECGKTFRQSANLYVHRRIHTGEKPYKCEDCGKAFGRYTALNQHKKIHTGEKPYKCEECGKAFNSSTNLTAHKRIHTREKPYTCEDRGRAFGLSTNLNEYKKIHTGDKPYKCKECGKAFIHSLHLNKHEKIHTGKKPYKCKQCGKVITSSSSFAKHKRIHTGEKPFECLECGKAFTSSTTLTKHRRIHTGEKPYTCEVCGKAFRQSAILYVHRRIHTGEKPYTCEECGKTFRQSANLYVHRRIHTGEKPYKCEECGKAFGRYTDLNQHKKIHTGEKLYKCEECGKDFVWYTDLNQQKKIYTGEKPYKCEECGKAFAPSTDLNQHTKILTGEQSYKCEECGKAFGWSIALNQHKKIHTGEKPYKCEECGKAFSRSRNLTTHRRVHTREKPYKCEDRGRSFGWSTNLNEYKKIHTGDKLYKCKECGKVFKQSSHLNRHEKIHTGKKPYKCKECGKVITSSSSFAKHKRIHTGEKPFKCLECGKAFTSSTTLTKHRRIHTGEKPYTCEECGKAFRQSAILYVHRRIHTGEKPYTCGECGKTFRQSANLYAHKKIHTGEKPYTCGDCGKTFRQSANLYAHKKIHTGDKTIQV

For GCCCCTCCCC, the binding signal in test [1] came to 0.144 relative 10-mer count; in test [2], 0.00596 relative 10-mer count; in test [3], 0.00551 relative 10-mer count.
As to CCCCACCCAA, the results for the binding signal in test [1], in test [2] and in test [3] were 0.134 relative 10-mer count, 0.00431 relative 10-mer count and 0.00491 relative 10-mer count, respectively.
Consider CCCCCCGCCA, for which the binding signal turned out to be 0.113 relative 10-mer count in test [1], 0.00445 relative 10-mer count in test [2] and 0.00372 relative 10-mer count in test [3].
For CGCCACCCCC the same measures were 0.212 relative 10-mer count, 0.00706 relative 10-mer count and 0.0024 relative 10-mer count.
CAAAAAAAAG: the binding signal in test [1] stood at 0.269 relative 10-mer count; in test [2], 0.0321 relative 10-mer count; in test [3] it was 0.108 relative 10-mer count.
The like results for CCCGCCCCGC were, in that order, 0.154 relative 10-mer count, 0.00518 relative 10-mer count and 0.00144 relative 10-mer count.
Turning to CCCCCTCCTC, the binding signal was found to be 0.116 relative 10-mer count in test [1], 0.00459 relative 10-mer count in test [2] and 0.00395 relative 10-mer count in test [3].
For CCCAACCACC the same measures were 0.17 relative 10-mer count, 0.00752 relative 10-mer count and 0.00539 relative 10-mer count.
For CCAACCCCCC the same measures were 0.169 relative 10-mer count, 0.0056 relative 10-mer count and 0.00144 relative 10-mer count.
For CCACCCACCA the same measures were 0.237 relative 10-mer count, 0.00977 relative 10-mer count and 0.00791 relative 10-mer count.
With CCCCCACCCA, the binding signal came out at 0.256 relative 10-mer count in test [1], 0.00931 relative 10-mer count in test [2] and 0.00348 relative 10-mer count in test [3].
For CCCACCCGCA the same measures were 0.109 relative 10-mer count, 0.00316 relative 10-mer count and 0.00563 relative 10-mer count.
On to AAAAAGCGTA, for which the binding signal in test [1] stood at 0.178 relative 10-mer count; in test [2] it was 0.0453 relative 10-mer count; in test [3], 0.0266 relative 10-mer count.
With CCCACCGTCC, the binding signal came to 0.105 relative 10-mer count in test [1], 0.00449 relative 10-mer count in test [2] and 0.00395 relative 10-mer count in test [3].
For AACAAAAAAG the same measures were 0.106 relative 10-mer count, 0.00927 relative 10-mer count and 0.0439 relative 10-mer count.
For CACCCCCGCC the same measures were 0.193 relative 10-mer count, 0.00683 relative 10-mer count and 0.00288 relative 10-mer count.
For the sequence CCCCCCAACC, the values for the binding signal in test [1], in test [2] and in test [3] were 0.194 relative 10-mer count, 0.00651 relative 10-mer count and 0.00707 relative 10-mer count, respectively.
Turning to CCCACCACCA, the binding signal was 0.199 relative 10-mer count in test [1], 0.00784 relative 10-mer count in test [2] and 0.00599 relative 10-mer count in test [3].
For CGCCTCCCCC the same measures were 0.126 relative 10-mer count, 0.0061 relative 10-mer count and 0.00336 relative 10-mer count.
The like results for CCACCCCCCG were, in that order, 0.179 relative 10-mer count, 0.00628 relative 10-mer count and 0.0024 relative 10-mer count.
On to CCACCATCCC, for which the binding signal in test [1] worked out at 0.162 relative 10-mer count; in test [2], 0.0055 relative 10-mer count; in test [3], 0.00443 relative 10-mer count.
The like results for CAACCCACCC were, in that order, 0.171 relative 10-mer count, 0.00532 relative 10-mer count and 0.00623 relative 10-mer count.
The like results for CCGCACCCCC were, in that order, 0.152 relative 10-mer count, 0.00569 relative 10-mer count and 0.00156 relative 10-mer count.
As for CCCTCCCCAC, the results for the binding signal in test [1], in test [2] and in test [3] were 0.217 relative 10-mer count, 0.00977 relative 10-mer count and 0.00863 relative 10-mer count, respectively.
Consider ACGAAAAAAA, for which the binding signal in test [1] worked out at 0.107 relative 10-mer count; in test [2], 0.0146 relative 10-mer count; in test [3], 0.0612 relative 10-mer count.
The like results for CACCCACCCC were, in that order, 0.325 relative 10-mer count, 0.0153 relative 10-mer count and 0.003 relative 10-mer count.
With AAAAAAGCAC, the binding signal stood at 0.158 relative 10-mer count in test [1], 0.0181 relative 10-mer count in test [2] and 0.0367 relative 10-mer count in test [3].
On to GGAGGGGGGA, for which the binding signal turned out to be 0.131 relative 10-mer count in test [1], 0.00601 relative 10-mer count in test [2] and 0.00336 relative 10-mer count in test [3].
The like results for CACCCCCTCC were, in that order, 0.159 relative 10-mer count, 0.00899 relative 10-mer count and 0.00719 relative 10-mer count.
The like results for CCCCACACCA were, in that order, 0.118 relative 10-mer count, 0.00417 relative 10-mer count and 0.00575 relative 10-mer count.
The like results for ATGGGGTGGG were, in that order, 0.125 relative 10-mer count, 0.00477 relative 10-mer count and 0.00551 relative 10-mer count.
As for CGAAAAAACA, the binding signal worked out at 0.153 relative 10-mer count in test [1], 0.0022 relative 10-mer count in test [2] and 0.161 relative 10-mer count in test [3].
The like results for CCACCCAGCC were, in that order, 0.102 relative 10-mer count, 0.00294 relative 10-mer count and 0.00264 relative 10-mer count.
With CCCTACCCCA, the binding signal came to 0.11 relative 10-mer count in test [1], 0.00491 relative 10-mer count in test [2] and 0.00395 relative 10-mer count in test [3].
ACGCCCACCC: the binding signal in test [1] turned out to be 0.129 relative 10-mer count; in test [2], 0.00486 relative 10-mer count; in test [3] it was 0.00587 relative 10-mer count.
In the case of CCGCCTCCCC, the binding signal in test [1] was found to be 0.155 relative 10-mer count; in test [2], 0.00798 relative 10-mer count; in test [3] it was 0.00204 relative 10-mer count.
The like results for GGGGTGGGCA were, in that order, 0.11 relative 10-mer count, 0.00381 relative 10-mer count and 0.00395 relative 10-mer count.
AAAAACAGTA: the results for the binding signal in test [1], in test [2] and in test [3] were 0.176 relative 10-mer count, 0.00119 relative 10-mer count and 0.212 relative 10-mer count, respectively.
For CAGCCCCCCC the same measures were 0.103 relative 10-mer count, 0.00284 relative 10-mer count and 0.0267 relative 10-mer count.
For the sequence ACCCCCTCCC, the binding signal in test [1] amounted to 0.158 relative 10-mer count; in test [2] it was 0.00807 relative 10-mer count; in test [3] it was 0.00503 relative 10-mer count.
CACCACCGCC: the binding signal in test [1] was found to be 0.103 relative 10-mer count; in test [2], 0.00454 relative 10-mer count; in test [3] it was 0.00324 relative 10-mer count.
With AGGTGGGGGG, the values for the binding signal in test [1], in test [2] and in test [3] were 0.157 relative 10-mer count, 0.0067 relative 10-mer count and 0.00527 relative 10-mer count, respectively.
The like results for CCCACCACGC were, in that order, 0.108 relative 10-mer count, 0.00408 relative 10-mer count and 0.00539 relative 10-mer count.
For CCCCCACCTC, the binding signal in test [1] amounted to 0.198 relative 10-mer count; in test [2], 0.00945 relative 10-mer count; in test [3] it was 0.00551 relative 10-mer count.
Regarding GCATACCCTA, the binding signal turned out to be 0.202 relative 10-mer count in test [1], 0.0231 relative 10-mer count in test [2] and 0.217 relative 10-mer count in test [3].
Consider CCACCCACCC, for which the binding signal in test [1] stood at 0.415 relative 10-mer count; in test [2], 0.0173 relative 10-mer count; in test [3], 0.00587 relative 10-mer count.
The like results for CGCCCCTCCC were, in that order, 0.158 relative 10-mer count, 0.00605 relative 10-mer count and 0.00336 relative 10-mer count.
The like results for CCCCCACGCC were, in that order, 0.181 relative 10-mer count, 0.00688 relative 10-mer count and 0.00419 relative 10-mer count.
For CCCCACCCGC the same measures were 0.186 relative 10-mer count, 0.00651 relative 10-mer count and 0.003 relative 10-mer count.
As to CCCTCCCACC, the binding signal in test [1] came to 0.265 relative 10-mer count; in test [2], 0.0161 relative 10-mer count; in test [3] it was 0.00755 relative 10-mer count.
As to CCGCGCCCCC, the binding signal was 0.115 relative 10-mer count in test [1], 0.00427 relative 10-mer count in test [2] and 0.0018 relative 10-mer count in test [3].
For CCCAAACCCC the same measures were 0.109 relative 10-mer count, 0.00298 relative 10-mer count and 0.00168 relative 10-mer count.
For CCCACACACC the same measures were 0.114 relative 10-mer count, 0.00449 relative 10-mer count and 0.00455 relative 10-mer count.
On to CGCCACCCCA, for which the binding signal in test [1] was determined as 0.135 relative 10-mer count; in test [2] it was 0.00358 relative 10-mer count; in test [3], 0.00192 relative 10-mer count.
CACCACCCCG: the results for the binding signal in test [1], in test [2] and in test [3] were 0.135 relative 10-mer count, 0.00518 relative 10-mer count and 0.00312 relative 10-mer count, respectively.
The like results for CCCCACCCCC were, in that order, 0.447 relative 10-mer count, 0.0179 relative 10-mer count and 0.00419 relative 10-mer count.
For CCCCCCTGCC the same measures were 0.121 relative 10-mer count, 0.00399 relative 10-mer count and 0.00168 relative 10-mer count.
For ACCCCCAACC the same measures were 0.12 relative 10-mer count, 0.00468 relative 10-mer count and 0.00479 relative 10-mer count.
In the case of CAACCCCCAC, the binding signal came to 0.108 relative 10-mer count in test [1], 0.00417 relative 10-mer count in test [2] and 0.00216 relative 10-mer count in test [3].
Regarding AGGGTATCCA, the binding signal is 0.133 relative 10-mer count in test [1], 0.00858 relative 10-mer count in test [2] and 0.224 relative 10-mer count in test [3].

The values above are taken from PMC13541613, “GHT-SELEX demonstrates unexpectedly high intrinsic sequence specificity and complex DNA binding of many human transcription factors”.
